The record followed here is PubChem BioAssay AID686979 (National Center for Advancing Translational Sciences (NCATS), 2013).

The campaign covered roughly 420,000 compounds. About 50,000 (12%) were called active. About 26% were inconclusive and are not listed. What follows is part of a selection rich in actives, with near analogues and random picks from the rest. Unmarked numbers belong to inactive results. Calls follow the shape of the dose curve; as a rule, active = well fitted inhibition curve with a large enough effect; inconclusive = small, poorly fitted or top-dose-only effect; inactive = flat fitted curve, though single readings scatter.
% is scaled to controls: 0 for no effect and ±100 for the full control effect; potency is read from the fitted curve at half-maximal effect.

The test is described as follows: qHTS for Inhibitors of human tyrosyl-DNA phosphodiesterase 1 (TDP1): qHTS in cells in presence of CPT. Also: nearly all actives have a fitted effect of over 55% in size. Particulars: chicken DT40 Tdp1-/-;hTDP1 cells + 20 nM CPT, ATP luminescence, 48 h; series mostly up to 46.2 µM; activity change, negative = growth inhibition: at the top concentration. The method, boiled down: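 Chicken DT40 Tdp1-/- cells complemented with human TDP1, 400 cells/well, exposed to compounds plus 20 nM camptothecin for at least 48 h at 37 C; viability read as ATP content by CellTiter-Glo luminescence.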
Background: Quantitative high-throughput screening tests each substance at several concentrations.
As to `N#Cc1c(N)nc2c(c1N)CC(C(F)(F)F)O2` (stereo unspecified), the “activity change, negative = growth inhibition” value is 0.681%.
The same measure, in the same setting: under `COc1ccc(CNC(=O)c2cc3c(=O)[nH]c4ccccc4c3s2)cc1` stands -18.7%.
For `O=C(CN1CCCCCC1)NCCN1C(=O)S/C(=C\c2ccccc2Cl)C1=O`, the “activity change, negative = growth inhibition” value is -18.4%.
On to `Cc1ccc(N2CC(C(=O)Nc3cc(Cl)ccc3-n3cncn3)CC2=O)cc1` (stereo unspecified), for which the “activity change, negative = growth inhibition” value is -11.7%.
On the same count and under the same terms, the same measure for `CN1CCN(/N=C/c2ccc(C#N)cc2)CC1`: 0.988%.
Turning to `COc1ccccc1-n1ccnc1SCC(=O)NC(C)(C)C`, the “activity change, negative = growth inhibition” value is -8.23%.
Same read-out and setting: the same measure for `CCNc1nc(NCC)nc(N/N=C/c2ccc(O)c(OC)c2)n1`: -23%; for `CCOC(=O)c1c(C)[nH]c(C(=O)NCCN2CCOCC2)c1C`: -2.98%.
On the same count and under the same terms, under `COCCNC(=O)C1C(=O)Nc2ccccc2C(=O)N1c1ccc2c(c1)OCCO2` (stereo unspecified) stands -9.47%; under `C[C@H](NC(=O)C1CC(=O)N(c2ccc3c(c2)OCCO3)C1)C(=O)N1CCC(C(=O)O)CC1` (stereo partly specified), -0.349%.
The same measure, in the same setting: the same measure for `CN(c1ccccc1)S(=O)(=O)c1ccc(Cl)c(C(=O)OCC(N)=O)c1`: 0.976%.
As for `COC(=O)CC1Oc2ccccc2-n2cc(-c3ccccc3)nc21` (stereo unspecified), the Potency is 14.6 µM (active).
Same read-out and setting: under `COc1cc(C(=O)Nc2ccc(-n3c(C)nc4ccccc4c3=O)cc2)cc(OC)c1OC` stands 16.4 µM (active).
In the case of `Cc1ccc2c(c1)N(C(=O)CCC(=O)NCc1ccccc1F)CC(C)O2` (stereo unspecified), the “activity change, negative = growth inhibition” value is -28.3%.
The same measure, in the same setting: under `Cc1csc(=NC(=O)c2ccccc2)n1CCO` stands -1.5%.
On the same count and under the same terms, the same measure for `CS(=O)(=O)c1cccc(-c2ccc3nncn3c2)c1`: 11.7%.
On to `CCOC(=O)CN1C(C(=O)c2ccccc2)=C(OC(=O)C(C)(C)C)c2ccccc2S1(=O)=O`, for which the Potency was 20.6 µM (active).
In the case of `O=S(=O)(c1ccc2nc(NCc3ccccc3Cl)ccc2c1)N1CCCCC1`, the Potency is 10.3 µM (active).
`CCCCOc1ccc(C(=O)NCc2ccncc2)cc1`: the “activity change, negative = growth inhibition” value is -27.1%.
The same measure, in the same setting: the same measure for `Cc1cc(-c2ccc(C)c(S(=O)(=O)Nc3ccc(S(N)(=O)=O)cc3)c2)on1`: -3.34%.
As to `COc1cccc2c(N/N=C/c3ccco3)cc(C)nc12`, the “activity change, negative = growth inhibition” value was -2.9%.
On the same count and under the same terms, under `COCCN1CCN(C(=O)c2cc(COc3ccc(F)cc3Cl)on2)CC1` stands -26.5%.
Regarding `COc1ccc(NS(=O)(=O)c2ccc(N3CCN(CCO)CC3)c([N+](=O)[O-])c2)cc1`, the Potency is 9.2 µM (active).
Consider `COc1cccc(Nc2ncc3ncc(=O)n(C4CC4)c3n2)c1`, for which the Potency is 14.6 µM (active).
On the same count and under the same terms, under `Cn1cccc1C(=O)N1CCC2(CC1)CN(c1cccc(-c3ccccc3)c1)C2` stands 18.4 µM (active).
In the case of `Cc1nn(CC(=O)NC2CCCCC2)c(=O)c2cccn12`, the Potency entry was “inactive”.
Same read-out and setting: under `Cc1c(NC(=O)c2coc(=O)c(Br)c2)c(=O)n(-c2ccccc2)n1C` stands 2.59 µM (active).
Regarding `CNc1nc(-c2ccccc2)cc(-c2ccccc2)n1`, the “activity change, negative = growth inhibition” value was 2.21%.
On the same count and under the same terms, under `COc1cccc(CN2CCNC(=O)C2CC(=O)N(C)CCc2ccccn2)c1` (stereo unspecified) stands 10.9%; under `COC(=O)[C@]12CCCCC=C1N(Cc1ccccc1)C(=O)[C@H](CC(=O)NCc1ccc(C)o1)C2`, -20%.
Take `Cc1ccnc(-n2sc3ccccc3c2=O)n1`: the Potency was 7.31 µM (active).
As to `Cc1nnc(SCC2=C(C(=O)O)N3C(=O)C(NC(=O)Cn4nc(C)c(Cl)c4C)C3SC2)s1` (stereo unspecified), the “activity change, negative = growth inhibition” value was -15.2%.
Same read-out and setting: under `Cc1cc(C(=O)OCC(=O)Nc2ccccc2Cl)c(C)o1` stands -12.6%.
For the compound `CCOc1cccc(C(=O)Nc2nnc(-c3cccs3)s2)c1`, the “activity change, negative = growth inhibition” value is 2.99%.
Still for that read-out and setting: the same measure for `COc1cccc(CNC(=O)CCCC(=O)Nc2cccc([N+](=O)[O-])c2)c1`: -19.6%; for `CC(C)Cn1c(=O)c2ccccc2n2c(CCC(=O)NCc3ccccn3)nnc12`: -9.44%.
As to `Nc1nc(NCc2ccccc2)n(-c2ccccc2)n1`, the “activity change, negative = growth inhibition” value was -6.22%.
As for `CCN1C(=O)[C@H]2[C@@H](c3ccc(-c4ccc(OC)cc4)cc3)N[C@@](Cc3ccccc3)(C(=O)OC)[C@H]2C1=O`, the Potency was 18.4 µM (active).
For the compound `COc1ccc(-c2nc3cnccn3c2NC(C)(C)CC(C)(C)C)cc1O`, the Potency is 20.6 µM (active).
For the compound `Cc1cccc(-c2noc(-c3ccc(F)cc3)n2)c1`, the “activity change, negative = growth inhibition” value is 11%.
The same measure, in the same setting: under `CC1CCN(C(=O)COC(=O)CCC(=O)c2cccs2)CC1` stands -0.232%; under `CC(Cc1cccs1)NC(=O)NC1CCCCC1` (stereo unspecified), -11.7%.
Still for that read-out and setting: under `O=C(OCC(=O)N1CCCCCC1)c1cccc(Cl)c1Cl` stands -1.2%.
For `Cc1ccc2c(=O)c(C(=O)c3cccc(Cl)c3)cn(CC(=O)NCc3ccccc3)c2n1`, the “activity change, negative = growth inhibition” value is -3.25%.
On the same count and under the same terms, under `Cc1ccc(C(=O)N/N=C/c2cccc3ccccc23)cn1` stands 14.6%; under `CC(Cc1ccccc1)C(=O)N(C)Cc1ccccc1` (stereo unspecified), -28.3%.
On the same count and under the same terms, under `COc1ccc(C(CNC(=O)COc2ccc([N+](=O)[O-])cc2)N2CCCCC2)cc1` (stereo unspecified) stands -15.2%.
Still for that read-out and setting: under `Cn1c(=O)c2sccc2n2c(CCC(=O)NCc3ccccc3Cl)nnc12` stands -19%.
Regarding `CC[C@]12c3[nH]c4ccc(Cl)cc4c3CCN1C(=O)[C@@H](CC(=O)NCCN1CCOCC1)C[C@@H]2C(=O)N1CCN(C(=O)C2CC2)CC1`, the “activity change, negative = growth inhibition” value is -14.3%.
For `Cc1oc(-c2cccc(NC(=O)c3ccccc3)c2)nc1CNC(=O)c1cnc2ccccn2c1=O`, the “activity change, negative = growth inhibition” value was 2.06%.
For `COc1cc(C(=O)NCc2nnc(SCC(=O)Nc3nc4ccc(C)cc4s3)o2)cc(OC)c1OC`, the Potency was 4.11 µM (active).
